Assay outcomes: PubChem BioAssay, National Center for Advancing Translational Sciences (NCATS)
FMDV antiviral = antivirals against foot and mouth disease virus | FMDV antiviral cell-based qHTS | Potency, µM (doses to about 57.9 µM), most hits filed as inhibitors | hit rate 1.2% among 410,000 | AID 1159524; calls by dose curve; tested in HEK293T cells; further: read-out not given here; nearly all actives have a fitted effect of over 45% in size
VACV Venus inh = vaccinia inhibition (Venus reporter); Potency, µM (top dose mostly 36.5 µM), hits mostly inhibitors; hit rate 0.46% among 330,000; Vaccinia virus Venus reporter expression, fluorescence; AID 720580; calls by dose curve; tested in A549 cells; further: nearly all actives have a fitted effect of over 30% in size
Lassa entry inh = inhibitors of Lassa virus binding or cell entry; Lassa virus pseudotype entry inhibition, cell reporter; Potency, µM (top dose mostly 37.9 µM), usual class: inhibitors; hit rate 1.2% among 300,000; AID 540256; calls by dose curve; tested in HEK293 cells; further: nearly all actives have a fitted effect of over 50% in size
Vaccinia mCherry = inhibitors of vaccinia virus infection (mCherry reporter signal) | Vaccinia virus mCherry reporter infection, fluorescence | Potency, µM (doses to about 36.5 µM), usual class: inhibitors | hit rate 0.63% among 310,000; calls by dose curve; tested in A549 cells; further: nearly all actives have a fitted effect of over 35% in size
MARV entry inh = Marburg virus entry inhibition; Marburg virus pseudotyped entry inhibition, cell reporter; Potency, µM (highest dose often 37.8 µM), actives largely listed as inhibitors; hit rate 1.8% among 300,000; calls by dose curve; tested in HEK293 cells
Large screens that a line does not name were inactive. Rows were chosen to be rich in hits. Some 3.2% of all compounds tested hit in one or more screens of this group.

OC1(c2cccc(C(F)(F)F)c2)CCN(c2ncnc3c2[nH]c2ccccc23)CC1	FMDV antiviral 28µM, VACV Venus inh inconclusive, Vaccinia mCherry inconclusive, MARV entry inh inconclusive
COCCN1C(=O)NC(c2ccccc2)C(C(=O)OC)=C1C (configuration not stated)	none (no result: FMDV antiviral, VACV Venus inh, Lassa entry inh, Vaccinia mCherry)
CCS(=O)(=O)c1nnnn1-c1ccccc1S(C)(=O)=O	FMDV antiviral 39.8µM, VACV Venus inh inconclusive, Vaccinia mCherry inconclusive, MARV entry inh inconclusive
Cc1ccc(C)c(CN2C(=O)C3(c4ccccc42)N(c2ccc(Cl)cc2)C(=O)CS3(=O)=O)c1 (configuration not stated)	none (no result: MARV entry inh)
CCOC(=O)c1c(C)[nH]c(C(=O)N/N=C/c2cc([N+](=O)[O-])ccc2O)c1C	Lassa entry inh 6.5µM, MARV entry inh inconclusive
Cc1nc2ccc3nc(NC(=O)c4ccc5c(c4)OCCO5)sc3c2s1	Lassa entry inh inconclusive
CC(C)(C)CC(C)(C)c1ccc(O)c(CN2CCN(CCC#N)CC2)c1	FMDV antiviral inconclusive, MARV entry inh inconclusive (no result: VACV Venus inh, Vaccinia mCherry)
O=C(CCl)NC(Cc1ccccc1)c1ccccc1 (configuration not stated)	FMDV antiviral inconclusive, MARV entry inh inconclusive
O=C(OCc1ccccc1)N1CCCC1/C=C/CN1CCOCC1 (configuration not stated)	Lassa entry inh inconclusive
CC(CCN1CCCc2nc(C)c(C)cc21)=NO[C@@H](C)CN1CCCCc2nc(C)c(C)cc21	none (no result: FMDV antiviral, VACV Venus inh, Lassa entry inh, Vaccinia mCherry)
COc1cccc(C(=O)/C=C/c2ccc(OCC#N)c(OC)c2)c1	FMDV antiviral inconclusive, VACV Venus inh inconclusive, Lassa entry inh inconclusive, Vaccinia mCherry inconclusive, MARV entry inh 15µM
COc1cccc(/C=C2\SC(=S)N(CCCC(=O)NC3=NCCS3)C2=O)c1	none (no result: VACV Venus inh, Lassa entry inh, Vaccinia mCherry, MARV entry inh)
O=C(NC1CCCCC1)c1cn(CCN2CCOCC2)c2cc(Cl)ccc2c1=O	none (no result: VACV Venus inh, Lassa entry inh, Vaccinia mCherry, MARV entry inh)
CCN1CCN(c2ncc(C(=O)Nc3cc(Cl)ccc3OC)c3ccccc23)CC1	VACV Venus inh inconclusive, Lassa entry inh inconclusive, Vaccinia mCherry inconclusive, MARV entry inh 2µM
COc1ccccc1N1CCN(Cc2c(F)cccc2Cl)CC1	none (no result: VACV Venus inh, Vaccinia mCherry)
Cc1nc(N/N=C/c2ccc(O)cc2O)cc(N2CCOCC2)n1	VACV Venus inh inconclusive, Lassa entry inh inconclusive, Vaccinia mCherry 1.12µM, MARV entry inh 2.82µM
C[C@@]12C(=O)OC(=O)[C@]1(C)C1CCC2O1	FMDV antiviral inconclusive, VACV Venus inh 1.3µM, Vaccinia mCherry 1.1µM (no result: Lassa entry inh, MARV entry inh)
Cc1nc(SCC(=O)NCc2ccccc2)c2c(=O)n(C)c(=O)n(C)c2n1	FMDV antiviral 31.6µM (no result: Lassa entry inh, MARV entry inh)
O=S(=O)(c1ccc(Cl)cc1)N1CCN(c2nc(Nc3cc(Cl)ccc3O)nc3ccccc23)CC1	none (no result: FMDV antiviral, Lassa entry inh, MARV entry inh)
Cc1ccc(N2CC(c3nnc(NC(=O)c4ccco4)s3)CC2=O)cc1C (configuration not stated)	none
N=c1n(Cc2ccccc2)c2ccccc2n1CC(O)COc1ccc(Cl)cc1Cl (configuration not stated)	FMDV antiviral 35µM, VACV Venus inh inconclusive, Lassa entry inh inconclusive, Vaccinia mCherry inconclusive, MARV entry inh inconclusive
Cc1nn(C(C)C(=O)NCc2ccco2)c(C)c1[N+](=O)[O-] (configuration not stated)	none (no result: VACV Venus inh, Lassa entry inh, Vaccinia mCherry, MARV entry inh)
COc1ccc(OC)c2c1C(=O)C(Cl)=C(Cl)C2=O	FMDV antiviral 20µM (no result: VACV Venus inh, Lassa entry inh, Vaccinia mCherry, MARV entry inh)
CC(Oc1ccc(F)cc1)C(=O)Nc1ccc2ccccc2c1 (configuration not stated)	Lassa entry inh inconclusive, MARV entry inh 11.6µM (no result: VACV Venus inh, Vaccinia mCherry)
COc1ccc(-c2cc3nc(NCc4ccc(N(C)C)cc4)n(C)c(=O)c3s2)cc1OC	FMDV antiviral 28µM, VACV Venus inh inconclusive (no result: Lassa entry inh, MARV entry inh)
CCCCN(CC)CCCNC(=S)Nc1ccc2nc(N3CCN(CC)CC3)cc(C)c2c1	Lassa entry inh inconclusive, MARV entry inh 3.55µM
Cc1nc(SCC(=O)NCCc2ccccc2)c2c(=O)n(C)c(=O)n(C)c2n1	none
Cc1ccc(NC(=O)CCC(=O)N/N=C/c2ccccc2O)cc1	none (no result: VACV Venus inh, Lassa entry inh, Vaccinia mCherry, MARV entry inh)
C#CCOCCOCCOCCNc1nc(N2CCOCC2)nc(N2CCN(C(=O)CCCCCCCCCCNC(=O)[C@@H](CCSC)n3cc(CCO)nn3)CC2)n1	none (no result: Lassa entry inh, MARV entry inh)
CCC(=O)N1CCc2cc(S(=O)(=O)CCC(=O)Nc3ccc(OC(F)(F)F)cc3)ccc21	none
Cc1ccc(CN(C(=O)COc2cccc([N+](=O)[O-])c2)c2ccccn2)o1	Lassa entry inh inconclusive, MARV entry inh 2.8µM
Cn1nc(C(=O)NCc2ccc(F)cc2)c2ccccc2c1=O	none (no result: VACV Venus inh, Vaccinia mCherry)
Nc1ccc(CC(N)c2csc(Nc3ncccn3)n2)cc1 (configuration not stated)	VACV Venus inh inconclusive, Vaccinia mCherry inconclusive (no result: Lassa entry inh, MARV entry inh)
CN(C(=O)Cc1ccc(Cl)c(Cl)c1)C(CN1CCCC1)c1cccc(N=C=S)c1 (configuration not stated)	VACV Venus inh inconclusive, Vaccinia mCherry inconclusive (no result: Lassa entry inh, MARV entry inh)
Cc1ccccc1NC(=O)C1CC(=O)N(c2ccc3c4c(cccc24)CC3)C1 (configuration not stated)	none (no result: FMDV antiviral)
CC(C)(C)CC(C)(C)c1ccc(O)c(Cc2ccc(Cl)cc2Cl)c1	FMDV antiviral 28.2µM, VACV Venus inh inconclusive, Vaccinia mCherry inconclusive (no result: Lassa entry inh, MARV entry inh)
COc1ccc(-c2nsc3c(N4CCCCC4C)ncnc23)cc1 (configuration not stated)	FMDV antiviral 0.032µM (no result: Lassa entry inh, MARV entry inh)
NS(=O)(=O)c1ccc(CNC(=S)Nc2ccc(Cl)c(Cl)c2)cc1	MARV entry inh inconclusive
C=C1C=C(C)n2ncc(C(=O)Nc3cccc(C(=O)Nc4cccc(C(F)(F)F)c4)c3)c2N1	none (no result: FMDV antiviral, Lassa entry inh, MARV entry inh)
O=C(Nc1ccc(Cc2ccncc2)cc1)c1ccc(S(=O)(=O)N2CCOCC2)cc1	FMDV antiviral 18µM, VACV Venus inh inconclusive, Lassa entry inh inconclusive, Vaccinia mCherry inconclusive, MARV entry inh inconclusive
Cc1ccc2[nH]c3c(N4CCN(Cc5ccccc5)CC4)ncnc3c2c1	FMDV antiviral 11µM, VACV Venus inh inconclusive, Lassa entry inh inconclusive, Vaccinia mCherry inconclusive, MARV entry inh inconclusive
COc1ccc(C2C3=C(Nc4ncnn42)c2ccccc2CCC3)cc1 (configuration not stated)	none (no result: FMDV antiviral)
Cc1ccc(C(=O)Nc2ccc(S(=O)(=O)O)c3cc(S(=O)(=O)O)cc(S(=O)(=O)O)c23)cc1NC(=O)c1cccc(NC(=O)Nc2cccc(C(=O)Nc3cc(C(=O)Nc4ccc(S(=O)(=O)O)c5cc(S(=O)(=O)O)cc(S(=O)(=O)O)c45)ccc3C)c2)c1	Lassa entry inh 8.88µM, MARV entry inh 3.15µM
O=C(NC1CCCCCCC1O)c1ccccc1 (configuration not stated)	MARV entry inh inconclusive
CCOC(=O)N1CCN(Cc2nc3cc(NC(=O)c4ccc(F)cc4)ccc3n2C(C)C)CC1	FMDV antiviral inconclusive, MARV entry inh inconclusive
COc1ccc(OC)c(NC(=O)CSc2ncc3c(n2)-c2ccccc2N(C)S3(=O)=O)c1	FMDV antiviral inconclusive (no result: MARV entry inh)
CS(=O)(=O)c1oc(-c2ccc(F)cc2)nc1S(=O)(=O)c1ccc(Cl)cc1	FMDV antiviral 25.1µM, VACV Venus inh inconclusive, Lassa entry inh inconclusive, Vaccinia mCherry inconclusive
O=C1[C@H]2[C@@H]3[C@@H](O)[C@H](O)CC(=NOCc4ccccc4)[C@@H]3CC[C@H]2C(=O)N1Cc1ccc2c(c1)OCO2	Lassa entry inh inconclusive (no result: FMDV antiviral, VACV Venus inh, Vaccinia mCherry)
CCOC(=O)C1=CCC(c2cccn2C(=O)OC(C)(C)C)N(S(=O)(=O)c2ccc(C)cc2)C1 (configuration not stated)	none (no result: Lassa entry inh, MARV entry inh)
O=C(c1ccccc1Cc1ccccc1)N1CCN(S(=O)(=O)c2ccc(F)cc2)CC1	none
NC(=S)N/N=C/c1ncc(C(F)(F)F)cc1Cl	Lassa entry inh inconclusive, Vaccinia mCherry 1.4µM, MARV entry inh inconclusive
